According to PubChem BioAssay (NCATS):
Inconclusive results are not listed. A call without a number means that no potency is given here. Values without a mark were called inactive. Calls of active or inactive are those of the source. The call rests on the fitted dose curve; in most records, active means well fitted curve in the direction sought with a large enough effect; inconclusive means small, poorly fitted or top-dose-only effect, or another doubt; inactive means no such curve, though single readings can be large; an effect the other way counts as inactive or inconclusive.

Assay: qHTS of pediatric cancer cell lines to identify multiple opportunities for drug repurposing: Primary screen for RD cells (AID 1347104); further: nearly all actives have a fitted effect of over 55% in size
Settings: RD rhabdomyosarcoma viability, CellTiter-Glo luminescence, 48 h; series mostly up to 46 µM
Procedure, shortened: (§1)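 Viability was measured as metabolically active cells after 48 hours of treatment, read by CellTiter-Glo luminescence. Compounds were tested at multiple final concentrations, giving concentration-response curves.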

| Structure (SMILES) | Potency | activity change, negative = cytotoxic |
| --- | --- | --- |
| C[N+](C)(C)CCOC(=O)CCC(=O)OCC[N+](C)(C)C | inactive | – |
| CC(=O)OCC1=C(C(=O)O)N2C(=O)[C@@H](NC(=O)Cc3cccs3)[C@H]2SC1 | inactive | – |
| CC(C)NNC(=O)c1ccncc1 | inactive | – |
| CCN(CC)CCNC(=O)c1cc(S(C)(=O)=O)ccc1OC | inactive | – |
| O=C(O)CN(CCOCCOCCN(CC(=O)O)CC(=O)O)CC(=O)O | – | 10.3% [at 0.597 µM] |
| CSc1ccc(C(=O)c2[nH]c(=O)[nH]c2C)cc1 | inactive | – |
| Cc1nnc(SCC2=C(C(=O)O)N3C(=O)[C@@H](NC(=O)Cn4cnnn4)[C@H]3SC2)s1 | inactive | – |
| NC(=O)N1c2ccccc2C=Cc2ccccc21 | inactive | – |
| CC(C(=O)O)c1ccc(CC2CCCC2=O)cc1 (stereo unspecified) | inactive | – |
| CCn1ccnc1CC1COc2ccccc2O1 (stereo unspecified) | inactive | – |
| COc1ccc([C@@H]2Sc3ccccc3N(CCN(C)C)C(=O)[C@@H]2OC(C)=O)cc1 | inactive | – |
| CN1CCN(CC(=O)N2c3ccccc3C(=O)Nc3cccnc32)CC1 | – | 6.71% [at 4.84 µM] |
| CN(C)CCOC(=O)COc1ccc(Cl)cc1 | inactive | – |
| Cc1ccc(=O)n(-c2ccccc2)c1 | inactive | – |
| CCCN(CCC)C(=O)C(CCC(=O)O)NC(=O)c1ccccc1 (stereo unspecified) | inactive | – |
| CCCOc1ccccc1-c1nc2n[nH]nc2c(=O)[nH]1 | inactive | – |
| O=C1CC2(CCCC2)CC(=O)N1CCCCN1CCN(c2ncccn2)CC1 | inactive | – |
| CCc1c(C)[nH]c2c1C(=O)C(CN1CCOCC1)CC2 (stereo unspecified) | inactive | – |
| CCO/C([O-])=N/c1c[n+](N2CCOCC2)no1 | inactive | – |
| Brc1c(NC2=NCCN2)ccc2nccnc12 | inactive | – |
| NC/C=C/C(=O)O | inactive | – |

Assay: qHTS of pediatric cancer cell lines to identify multiple opportunities for drug repurposing: Primary screen for MG 63 (6-TG R) cells (AID 1347105); further: nearly all actives have a fitted effect of over 50% in size
Settings: MG 63 (6-TG R) viability, CellTiter-Glo, 48 h; series mostly up to 46 µM
Procedure, shortened: as §1

| Structure (SMILES) | Potency | activity change, negative = cytotoxic |
| --- | --- | --- |
| C[N+](C)(C)CCOC(=O)CCC(=O)OCC[N+](C)(C)C | inactive | – |
| C[C@]12C=CC(=O)C=C1CC[C@H]1[C@@H]3C[C@@H](O)[C@](O)(C(=O)CO)[C@@]3(C)C[C@H](O)[C@@]12F | inactive | – |
| CC(=O)OCC1=C(C(=O)O)N2C(=O)[C@@H](NC(=O)Cc3cccs3)[C@H]2SC1 | inactive | – |
| CC(C)NNC(=O)c1ccncc1 | inactive | – |
| CCN(CC)CCNC(=O)c1cc(S(C)(=O)=O)ccc1OC | inactive | – |
| O=C(O)CN(CCOCCOCCN(CC(=O)O)CC(=O)O)CC(=O)O | – | -8.72% [at 0.597 µM] |
| Cc1cccc(C)c1NC(=O)C(C)N (stereo unspecified) | inactive | – |
| CSc1ccc(C(=O)c2[nH]c(=O)[nH]c2C)cc1 | inactive | – |
| C[N+](C)(C)CCCCCCCCCC[N+](C)(C)C | inactive | – |
| Cc1nnc(SCC2=C(C(=O)O)N3C(=O)[C@@H](NC(=O)Cn4cnnn4)[C@H]3SC2)s1 | inactive | – |
| NC(=O)N1c2ccccc2C=Cc2ccccc21 | inactive | – |
| CC(C(=O)O)c1ccc(CC2CCCC2=O)cc1 (stereo unspecified) | inactive | – |
| CCn1ccnc1CC1COc2ccccc2O1 (stereo unspecified) | inactive | – |
| COc1ccc([C@@H]2Sc3ccccc3N(CCN(C)C)C(=O)[C@@H]2OC(C)=O)cc1 | inactive | – |
| c1cnc(N2CCN(Cc3ccc4c(c3)OCO4)CC2)nc1 | inactive | – |
| CN1CCN(CC(=O)N2c3ccccc3C(=O)Nc3cccnc32)CC1 | – | 3.64% [at 4.84 µM] |
| CN(C)CCOC(=O)COc1ccc(Cl)cc1 | inactive | – |
| Cc1ccc(=O)n(-c2ccccc2)c1 | inactive | – |

| Structure (SMILES) | Potency | activity change, negative = cytotoxic |
| --- | --- | --- |
| CN/C(=C\[N+](=O)[O-])NCCSCc1ccc(CN(C)C)o1 | inactive | – |
| CCCN(CCC)C(=O)C(CCC(=O)O)NC(=O)c1ccccc1 (stereo unspecified) | inactive | – |
| CCCOc1ccccc1-c1nc2n[nH]nc2c(=O)[nH]1 | inactive | – |
| O=C1CC2(CCCC2)CC(=O)N1CCCCN1CCN(c2ncccn2)CC1 | inactive | – |
| NC(Cc1ccc(Cl)cc1)C(=O)O (stereo unspecified) | – | 9.57% [at 0.597 µM] |
| CC[N+](C)(C)c1cccc(O)c1 | inactive | – |
| CCc1c(C)[nH]c2c1C(=O)C(CN1CCOCC1)CC2 (stereo unspecified) | inactive | – |
| CC1=NS(=O)(=O)c2cc(Cl)ccc2N1 | inactive | – |
| C[N+](C)(C)CCOC(N)=O | inactive | – |
| c1ccc2c(c1)CCCC2C1=NCCN1 (stereo unspecified) | inactive | – |
| CN(C)C(=O)Oc1cccc([N+](C)(C)C)c1 | inactive | – |
| CCN(CC)CC(=O)Nc1c(C)cccc1C | inactive | – |
| COc1ccc(CN(CCN(C)C)c2ccccn2)cc1 | inactive | – |
| CCO/C([O-])=N/c1c[n+](N2CCOCC2)no1 | inactive | – |
| CN1C(=O)CC[C@H]1c1cccnc1 | inactive | – |
| Brc1c(NC2=NCCN2)ccc2nccnc12 | inactive | – |
| NC/C=C/C(=O)O | inactive | – |

Assay: qHTS of pediatric cancer cell lines to identify multiple opportunities for drug repurposing: Primary screen for control Hh wild type fibroblast cells (AID 1347106);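 further: a drop in luminescence marks cytotoxicity and a rise apparent proliferation; nearly all actives have a fitted effect of over 55% in size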
Settings: Hh wild-type fibroblast viability, CellTiter-Glo luminescence, 48 h; series mostly up to 46 µM
Procedure, shortened: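 Viability after 48 h compound treatment at 37C, 500-1,000 cells/well, read as ATP luminescence with CellTiter-Glo. Primary screens used 11-point (MIPE, 0.78 nM-46 µM) or 8-point (NPC, 0.59 nM-46 µM) final concentrations; follow-up screens used 11-point dilutions.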

| Structure (SMILES) | outcome | activity change, negative = cytotoxic |
| --- | --- | --- |
| C[N+](C)(C)CCOC(=O)CCC(=O)OCC[N+](C)(C)C | inactive | – |
| C[C@]12C=CC(=O)C=C1CC[C@H]1[C@@H]3C[C@@H](O)[C@](O)(C(=O)CO)[C@@]3(C)C[C@H](O)[C@@]12F | inactive | – |
| CC(=O)OCC1=C(C(=O)O)N2C(=O)[C@@H](NC(=O)Cc3cccs3)[C@H]2SC1 | inactive | – |
| CC(C)NNC(=O)c1ccncc1 | inactive | – |
| CCN(CC)CCNC(=O)c1cc(S(C)(=O)=O)ccc1OC | inactive | – |
| O=C(O)CN(CCOCCOCCN(CC(=O)O)CC(=O)O)CC(=O)O | – | 5.93% [at 0.597 µM] |
| Cc1cccc(C)c1NC(=O)C(C)N (stereo unspecified) | inactive | – |
| CSc1ccc(C(=O)c2[nH]c(=O)[nH]c2C)cc1 | inactive | – |
| C[N+](C)(C)CCCCCCCCCC[N+](C)(C)C | inactive | – |
| Cc1nnc(SCC2=C(C(=O)O)N3C(=O)[C@@H](NC(=O)Cn4cnnn4)[C@H]3SC2)s1 | inactive | – |
| NC(=O)N1c2ccccc2C=Cc2ccccc21 | inactive | – |
| CC(C(=O)O)c1ccc(CC2CCCC2=O)cc1 (stereo unspecified) | inactive | – |
| CCn1ccnc1CC1COc2ccccc2O1 (stereo unspecified) | inactive | – |
| COc1ccc([C@@H]2Sc3ccccc3N(CCN(C)C)C(=O)[C@@H]2OC(C)=O)cc1 | inactive | – |
| c1cnc(N2CCN(Cc3ccc4c(c3)OCO4)CC2)nc1 | inactive | – |
| CN1CCN(CC(=O)N2c3ccccc3C(=O)Nc3cccnc32)CC1 | – | 2.83% [at 4.84 µM] |
| CN(C)CCOC(=O)COc1ccc(Cl)cc1 | inactive | – |
| Cc1ccc(=O)n(-c2ccccc2)c1 | inactive | – |

| Structure (SMILES) | outcome | activity change, negative = cytotoxic |
| --- | --- | --- |
| CN/C(=C\[N+](=O)[O-])NCCSCc1ccc(CN(C)C)o1 | inactive | – |
| CCCN(CCC)C(=O)C(CCC(=O)O)NC(=O)c1ccccc1 (stereo unspecified) | inactive | – |
| CCCOc1ccccc1-c1nc2n[nH]nc2c(=O)[nH]1 | inactive | – |
| O=C1CC2(CCCC2)CC(=O)N1CCCCN1CCN(c2ncccn2)CC1 | inactive | – |
| NC(Cc1ccc(Cl)cc1)C(=O)O (stereo unspecified) | – | 6.18% [at 0.597 µM] |
| CC[N+](C)(C)c1cccc(O)c1 | inactive | – |
| CCc1c(C)[nH]c2c1C(=O)C(CN1CCOCC1)CC2 (stereo unspecified) | inactive | – |
| CC1=NS(=O)(=O)c2cc(Cl)ccc2N1 | inactive | – |
| C[N+](C)(C)CCOC(N)=O | inactive | – |
| c1ccc2c(c1)CCCC2C1=NCCN1 (stereo unspecified) | inactive | – |
| CN(C)C(=O)Oc1cccc([N+](C)(C)C)c1 | inactive | – |
| CCN(CC)CC(=O)Nc1c(C)cccc1C | inactive | – |
| COc1ccc(CN(CCN(C)C)c2ccccn2)cc1 | inactive | – |
| CCO/C([O-])=N/c1c[n+](N2CCOCC2)no1 | inactive | – |
| CN1C(=O)CC[C@H]1c1cccnc1 | inactive | – |
| Brc1c(NC2=NCCN2)ccc2nccnc12 | inactive | – |
| NC/C=C/C(=O)O | inactive | – |
